# PubChem BioAssay (EPA / NIEHS)
# The source made the active and inactive calls. The calls were made as follows: active = hit-call score of the fitted dose curve at least 0.9, where 1 is the maximum; inactive = score below 0.9.
# How the values were obtained:
# Settings in all cases: mRNA level, 48 h; actives raise or lower the signal
# [1] = read-out: Cytochrome P450 (CYP1A1), CYP1A1 (gene 1543); experiment: LTEA_HepaRG_CYP1A1: Life Technologies and Expression Analysis (LTEA) Assay for Cytochrome P450 (CYP1A1) using HepaRG (AID 2283454)
# Summary of the method: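 HepaRG, 48 h post-plating switched to serum-free induction medium; 8-pt conc-response (top 100 uM, half-log, 0.5% DMSO), duplicates, 48 h. Lysis in RLT, TaqMan qRT-PCR for CYP1A1; gain or loss vs DMSO.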
# [2] = read-out: CFLAR gene, CFLAR (gene 8837); experiment: LTEA_HepaRG_CFLAR: Life Technologies and Expression Analysis (LTEA) Assay for CFLAR gene using HepaRG (AID 2283455)
# Summary of the method: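 Differentiated HepaRG cells in serum-free induction medium were exposed 48 h in duplicate to eight half-log concentrations up to 100 uM in 0.5% DMSO; mRNA measured by TaqMan qRT-PCR, normalized to ACTB, GAPDH, POLR2A; bidirectional fitting versus DMSO.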
# [3] = read-out: Forkhead box O1 (FOXO1), FOXO1 (gene 2308); experiment: LTEA_HepaRG_FOXO1: Life Technologies and Expression Analysis (LTEA) Assay for Forkhead box O1 (FOXO1) using HepaRG (AID 2283456)
# Summary of the method: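 Differentiated HepaRG cells, in serum-free induction medium with 0.5% DMSO, exposed 48 h in duplicate to 8-point half-log series from 100 uM. FOXO1 mRNA measured by TaqMan qRT-PCR, normalized to ACTB, GAPDH, POLR2A; bidirectional fit versus DMSO.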
# [4] = read-out: growth arrest and DNA damage 45 (GADD45A), GADD45A (gene 1647); experiment: LTEA_HepaRG_GADD45A: Life Technologies and Expression Analysis (LTEA) Assay for growth arrest and DNA damage 45 (GADD45A) using HepaRG (AID 2283458)
# Summary of the method: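 Differentiated HepaRG cells were exposed in duplicate for 48 h in serum-free induction medium to 8-point half-log concentrations up to 100 uM in 0.5% DMSO. GADD45A mRNA was measured by TaqMan qRT-PCR, normalized to ACTB, GAPDH and POLR2A, with bidirectional fitting versus DMSO.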
# [5] = read-out: Forkhead box O3 (FOXO3), FOXO3 (gene 2309); experiment: LTEA_HepaRG_FOXO3: Life Technologies and Expression Analysis (LTEA) Assay for Forkhead box O3 (FOXO3) using HepaRG (AID 2283459)
# Summary of the method: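 Differentiated human HepaRG cells, 48 h post-plating, exposed in duplicate for 48 h in serum-free induction medium; 8-point half-log series from 100 uM in 0.5% DMSO. FOXO3 mRNA by TaqMan qRT-PCR, normalized to ACTB/GAPDH/POLR2A; bidirectional fit versus DMSO.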
# [6] = read-out: ABC Transporter (ABCB1), ABCB1 (gene 5243); experiment: LTEA_HepaRG_ABCB1: Life Technologies and Expression Analysis (LTEA) Assay for ABC Transporter (ABCB1) using HepaRG (AID 2283460)
# Summary of the method: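 HepaRG cells exposed in duplicate for 48 h in serum-free induction medium to eight half-log concentrations up to 100 uM in 0.5% DMSO. ABCB1 mRNA quantified by qRT-PCR, normalised to ACTB, GAPDH and POLR2A; fitted bidirectionally versus DMSO.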
# [7] = read-out: growth arrest and DNA damage 45 (GADD45B), GADD45B (gene 4616); experiment: LTEA_HepaRG_GADD45B: Life Technologies and Expression Analysis (LTEA) Assay for growth arrest and DNA damage 45 (GADD45B) using HepaRG (AID 2283461)
# Summary of the method: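 HepaRG, ~100,000 cells/well, 48 h plating; serum-free induction medium; cpd 100 uM top, half-log x8, 0.5% DMSO, duplicate, 48 h; lysis in RLT, RNA isolation, qRT-PCR; norm ACTB/GAPDH/POLR2A; bidirectional fit vs DMSO.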
# [8] = read-out: ABC Transporter (ABCC3), ABCC3 (gene 8714); experiment: LTEA_HepaRG_ABCC3: Life Technologies and Expression Analysis (LTEA) Assay for ABC Transporter (ABCC3) using HepaRG (AID 2283462)
# Summary of the method: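 Human HepaRG, 48 h dosing, 8-pt half-log series from 100 uM, 0.5% DMSO vehicle, duplicates. ABCC3 mRNA by TaqMan qRT-PCR, housekeeping-normalized; bidirectional curve fit vs DMSO.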
# [9] = read-out: ABC Transporter (ABCB11), ABCB11 (gene 8647); experiment: LTEA_HepaRG_ABCB11: Life Technologies and Expression Analysis (LTEA) Assay for ABC Transporter (ABCB11) using HepaRG (AID 2283463)
# Summary of the method: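 Differentiated human HepaRG cells in serum-free induction medium, dosed in duplicate for 48 h. Eight-point half-log series from 100 uM in 0.5% DMSO; ABCB11 mRNA by qRT-PCR, normalized to ACTB, GAPDH, POLR2A, fitted bidirectionally versus DMSO.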
smiles,measurement,setting,value
CC(C)CCCCCCOC(=O)C1CCCCC1C(=O)OCCCCCCC(C)C (centres undefined),AC50,[1],75.6 µM (active)
same,outcome,[2],inactive
same,outcome,[3],inactive
same,AC50,[4],0.00316 µM (active)
same,outcome,[5],inactive
same,outcome,[6],inactive
same,outcome,[7],inactive
same,outcome,[8],inactive
same,outcome,[9],inactive
c1ccc2c(c1)-c1cccc3c1c-2cc1ccccc13,AC50,[1],0.851 µM (active)
same,AC50,[2],10.6 µM (active)
same,AC50,[3],5.04 µM (active)
same,outcome,[4],inactive
same,AC50,[5],4.9 µM (active)
same,AC50,[6],15.5 µM (active)
same,AC50,[7],11.3 µM (active)
same,AC50,[8],21 µM (active)
same,AC50,[9],15.1 µM (active)
OC[C@H]1O[C@@](CO)(O[C@H]2O[C@H](CO)[C@@H](O)[C@H](O)[C@H]2O)[C@@H](O)[C@@H]1O,AC50,[1],67.1 µM (active)
same,outcome,[2],inactive
same,outcome,[3],inactive
same,outcome,[4],inactive
same,outcome,[5],inactive
same,outcome,[6],inactive
same,outcome,[7],inactive
same,outcome,[8],inactive
same,outcome,[9],inactive
NC(=O)NN=Cc1ccc([N+](=O)[O-])o1,AC50,[1],50 µM (active)
same,outcome,[2],inactive
same,outcome,[3],inactive
same,outcome,[4],inactive
same,outcome,[5],inactive
same,outcome,[6],inactive
same,outcome,[7],inactive
same,outcome,[8],inactive
same,outcome,[9],inactive
O=C(O)c1cccc(C[C@@H]2COc3ccc(OCc4nc5cc(F)ccc5s4)cc3[C@@H]2O)c1,AC50,[1],33.4 µM (active)
same,outcome,[2],inactive
same,outcome,[3],inactive
same,outcome,[4],inactive
same,outcome,[5],inactive
same,outcome,[6],inactive
same,outcome,[7],inactive
same,AC50,[8],79.3 µM (active)
same,AC50,[9],79.3 µM (active)
COCc1nnc(-c2ccc[n+]([O-])c2)n1-c1c(Cl)c(Cl)cc2[nH]c(=O)c(=O)[nH]c12,AC50,[1],50 µM (active)
same,outcome,[2],inactive
same,outcome,[3],inactive
same,outcome,[4],inactive
same,outcome,[5],inactive
same,outcome,[6],inactive
same,outcome,[7],inactive
same,outcome,[8],inactive
same,outcome,[9],inactive
COc1cc(C(C)C)c2c(c1)S(=O)(=O)N(COc1cc(=O)n3cccc(OCCN4CCCCC4)c3n1)C2=O,outcome,[1],inactive
same,AC50,[2],19.5 µM (active)
same,outcome,[3],inactive
same,outcome,[4],inactive
same,AC50,[5],19.4 µM (active)
same,AC50,[6],21.3 µM (active)
same,outcome,[7],inactive
same,AC50,[8],22.1 µM (active)
same,AC50,[9],17.5 µM (active)
C[C@@H](Oc1ccc(CNC(=O)c2cccnc2Oc2ccc3c(c2)OCO3)c(F)c1)C(=O)O,outcome,[1],inactive
same,outcome,[2],inactive
same,outcome,[3],inactive
same,outcome,[4],inactive
same,outcome,[5],inactive
same,outcome,[6],inactive
same,outcome,[7],inactive
same,outcome,[8],inactive
same,outcome,[9],inactive
CCOc1ccc2[nH]cc(C(=O)NCc3ccccc3)c(=O)c2n1,AC50,[1],34 µM (active)
same,outcome,[2],inactive
same,outcome,[3],inactive
same,outcome,[4],inactive
same,outcome,[5],inactive
same,outcome,[6],inactive
same,outcome,[7],inactive
same,outcome,[8],inactive
same,outcome,[9],inactive
NC(N)=O,AC50,[1],81.8 µM (active)
same,outcome,[2],inactive
same,outcome,[3],inactive
same,outcome,[4],inactive
same,outcome,[5],inactive
same,outcome,[6],inactive
same,outcome,[7],inactive
same,outcome,[8],inactive
same,outcome,[9],inactive
OC(CCl)CCl,AC50,[1],50 µM (active)
same,outcome,[2],inactive
same,outcome,[3],inactive
same,outcome,[4],inactive
same,outcome,[5],inactive
same,outcome,[6],inactive
same,outcome,[7],inactive
same,outcome,[8],inactive
same,outcome,[9],inactive
CCCCCCCC1CCC(=O)O1 (centres undefined),outcome,[2],inactive
same,outcome,[3],inactive
same,outcome,[4],inactive
same,outcome,[5],inactive
same,outcome,[7],inactive
same,outcome,[8],inactive
CCCc1ccccc1,outcome,[1],inactive
same,outcome,[2],inactive
same,outcome,[3],inactive
same,outcome,[4],inactive
same,outcome,[5],inactive
same,outcome,[6],inactive
same,outcome,[7],inactive
same,outcome,[8],inactive
same,outcome,[9],inactive
Cc1ncc([C@@H](CCCCCCc2ccc3c(n2)NCCC3)CC(=O)O)cn1,AC50,[1],50 µM (active)
same,outcome,[2],inactive
same,outcome,[3],inactive
same,outcome,[4],inactive
same,outcome,[5],inactive
same,outcome,[6],inactive
same,outcome,[7],inactive
same,outcome,[8],inactive
same,outcome,[9],inactive
CCCCN1C(=O)[C@@H]([C@H](O)C2CCCCC2)NC(=O)C12CCN(Cc1ccc(Oc3ccc(C(=O)O)cc3)cc1)CC2,AC50,[1],2.16 µM (active)
same,AC50,[2],2.28 µM (active)
same,AC50,[3],6.4 µM (active)
same,outcome,[4],inactive
same,AC50,[5],4.14 µM (active)
same,AC50,[6],2.24 µM (active)
same,AC50,[7],21.5 µM (active)
same,AC50,[8],4.37 µM (active)
same,AC50,[9],0.849 µM (active)
CNC(C)=O,AC50,[1],75.2 µM (active)
same,outcome,[2],inactive
same,outcome,[3],inactive
same,outcome,[4],inactive
same,outcome,[5],inactive
same,outcome,[6],inactive
same,outcome,[7],inactive
same,outcome,[8],inactive
same,outcome,[9],inactive
C[C@]12C=CC(=O)C=C1CC[C@H]1[C@@H]3C[C@@H](O)[C@](O)(C(=O)CO)[C@@]3(C)C[C@H](O)[C@@]12F,AC50,[1],50 µM (active)
same,outcome,[2],inactive
same,outcome,[3],inactive
same,outcome,[4],inactive
same,outcome,[5],inactive
same,outcome,[6],inactive
same,outcome,[7],inactive
same,outcome,[8],inactive
same,outcome,[9],inactive
CCCCCCCCCC,AC50,[1],50 µM (active)
same,outcome,[2],inactive
same,outcome,[3],inactive
same,outcome,[4],inactive
same,outcome,[5],inactive
same,outcome,[6],inactive
same,outcome,[7],inactive
same,outcome,[8],inactive
same,outcome,[9],inactive
